Inconclusive results are not listed. Activity calls are given as the source filed them. Calls come from the whole dose curve.
The compounds below were run against Peroxisome proliferator-activated receptor delta (Homo sapiens) (UniProt Q03181) (assay: qHTS assay for small molecule agonists of peroxisome proliferator-activated receptor delta signaling (AID 588534;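 note: 0% = DMSO basal wells and 100% = positive control agonist at 10 µM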)). Settings: HEK293T PPARdelta-UAS-bla, beta-lactamase ratio, 18 h; series mostly up to 76.7 µM; activation: at the top concentration.
Description: NIH Chemical Genomics Center [NCGC] U.S. Environmental Protection Agency [EPA] National Institutes of Environmental Health Sciences [NIEHS] National Toxicology Program [NTP] NCGC Assay Overview The Peroxisome proliferator-activated receptors (PPARs) are lipid-activated transcription factors of the nuclear receptor superfamily with three distinct subtypes namely PPAR alpha, PPAR delta (also called PPAR beta) and PPAR gamma. All these subtypes heterodimerizes with Retinoid X receptor (RXR) and have different physiological functions. […] This role of PPAR delta implicates the potential use of its ligands in the treatment of metabolic disorders.
Compounds were screened in a titration series in 1536-well format. […] Concentration-response titration points for each compound were fitted to the Hill equation yielding concentrations of half-maximal stimulation (EC50) and maximal response (efficacy) values. qHTS protocol for PPAR-delta beta-lactamase assay in agonist mode [Step] [Parameter] [Value] [Description] 1. Reagent; 6 uL; 4000 cells/well 2. Incubation; 37 C for 5 hrs 3. Compounds; 23 nL; 0.59 nM to 92 uM 4. […] Incubation; 37 C for 18 hrs 6. Detection reagent; 1 uL of CCF4-dye 7. Incubation; RT for 2 hrs 8. Detection; Fluorescence; Envision plate reader

Sequence of Peroxisome proliferator-activated receptor delta (Homo sapiens) (Q03181 whole entry, looked up): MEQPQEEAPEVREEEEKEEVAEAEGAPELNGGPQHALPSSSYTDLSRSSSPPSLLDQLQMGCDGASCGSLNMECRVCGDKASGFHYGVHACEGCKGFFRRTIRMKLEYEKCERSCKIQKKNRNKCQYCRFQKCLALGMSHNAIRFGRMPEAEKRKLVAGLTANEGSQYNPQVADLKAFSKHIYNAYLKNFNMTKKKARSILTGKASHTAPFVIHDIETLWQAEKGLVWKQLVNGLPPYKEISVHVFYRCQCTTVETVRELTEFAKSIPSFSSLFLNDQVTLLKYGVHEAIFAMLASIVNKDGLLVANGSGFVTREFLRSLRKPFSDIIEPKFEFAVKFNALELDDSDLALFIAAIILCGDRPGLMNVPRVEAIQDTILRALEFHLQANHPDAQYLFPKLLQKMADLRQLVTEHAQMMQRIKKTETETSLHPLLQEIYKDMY

| SMILES | activation | outcome |
| --- | --- | --- |
| Nc1cc(Cl)ccc1O | -3.7% (inactive) | – |
| Oc1c(Cl)cccc1Cl | -0.396% (inactive) | – |
| Nc1ncc([N+](=O)[O-])s1 | -2.62% (inactive) | – |
| Cc1cccc(N)c1C | 2.8% (inactive) | – |
| COP(=S)(OC)SCn1nnc2ccccc2c1=O | -12.4% (inactive) | – |
| C=CCc1cc(OC)c2c(c1)OCO2 | 1.08% (inactive) | – |
| CC(Cl)(Cl)Cl | – | inactive |
| O=[N+]([O-])c1ccc2c3c(cccc13)CC2 | – | inactive |
| CN(C)c1ccc(N=Nc2ccccc2)cc1 | -0.127% (inactive) | – |
| CCOC(=O)CBr | 0.138% (inactive) | – |
| ClC(Br)Br | 5.31% (inactive) | – |
| C=CCO | 6.48% (inactive) | – |
| Nc1ccccc1-c1ccccc1 | -0.29% (inactive) | – |
| C=C(C)CCl | 6.21% (inactive) | – |
| CC(Cl)CCl (stereo not given) | 8.29% (inactive) | – |
| BrCCc1ccccc1 | -3.02% (inactive) | – |
| COc1ccc(C=O)cc1 | -0.459% (inactive) | – |
| O=S(=O)(O)F | 2.76% (inactive) | – |
| CC1CC(=O)O1 (stereo not given) | 0.96% (inactive) | – |
| Cc1ccc(N)cc1N | – | inactive |

| SMILES | activation | outcome |
| --- | --- | --- |
| [O-][Cl+]O | -3.4% (inactive) | – |
| N#C/C=C/C#N | -13.1% (inactive) | – |
| CCCCCCCCCCCCCl | 5.77% (inactive) | – |
| CCCCC(CC)COC(=O)c1ccc(C(=O)OCC(CC)CCCC)c(C(=O)OCC(CC)CCCC)c1 (stereo not given) | 6.79% (inactive) | – |
| c1ccc(Nc2ccc(Nc3ccccc3)cc2)cc1 | 6.13% (inactive) | – |
| N#CC(Cl)(Cl)Cl | 6.59% (inactive) | – |
| Clc1cc(Cl)c(Cl)c(Cl)c1 | -0.109% (inactive) | – |
| O=S(=O)(Cl)c1ccccc1 | – | inactive |
| CN1CSC(=S)N(C)C1 | – | inactive |
| CC(C)(C)c1ccccc1O | – | inactive |
| Clc1ccc(C(Cl)(Cl)Cl)c(Cl)c1 | -4.81% (inactive) | – |
| OCC(Cl)CCl (stereo not given) | 8.79% (inactive) | – |
| CC(=O)CCC(C)=O | 2.66% (inactive) | – |
| CC(C)(OOC(C)(C)c1ccccc1)c1ccccc1 | – | inactive |
| C/C=C/CC#N | 5.99% (inactive) | – |
| CC(C)(Cl)Cl | 7.48% (inactive) | – |
| COC(=O)Nc1cccc(OC(=O)Nc2cccc(C)c2)c1 | 1.85% (inactive) | – |
| C=C(Cl)CCl | 0.881% (inactive) | – |
| c1ccc(P(c2ccccc2)c2ccccc2)cc1 | -8.8% (inactive) | – |
| C=CC(=O)OCC(C)C | 4.83% (inactive) | – |

Source: PubChem BioAssay (NCATS)
